Measured values as given in the supplement of paper PMC10849652.
About 7,900 targets were measured; listed, in parts, are those with a hit and a random draw of the rest. About 0.6% of all pairs of compound and target were hits.

Legend:
Test in all cases: log2 fold change, soluble protein after heating vs DMSO (PISA); higher = thermal stabilisation; K562 cells, 10 uM, 30 min; active = over 0.2 and 3.5 SD of the protein, either way, in both replicates (recomputed)
[1] = compound: NC(=O)Nc1cc(-c2cccc(F)c2)sc1C(=O)N[C@H]1CCCNC1
Procedure, shortened: (§1)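 Values are thermal stability changes relative to control samples and are taken from duplicates. They are stated as log2 fold changes. Before quantification by TMTpro 16plex LC-MS/MS with equalised channel sums, K562 cells at 2×10^6 cells/mL were treated with 10 μM compound for 30 min, heated in aliquots for 3 min across 48°C-58°C, pooled, extracted in PBS with 0.5% NP-40 at 4°C, and centrifuged at 21,000xg for 90 min to give the soluble supernatant.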

[2] = compound: NC(=O)c1cnc(N[C@@H]2CCCC[C@@H]2N)nc1Nc1cccc(-n2nccn2)c1
Procedure, shortened: as §1

[3] = compound: NC1(c2ccc(-c3nc4ccn5c(=O)[nH]nc5c4cc3-c3ccccc3)cc2)CCC1
Procedure, shortened: as §1

[4] = compound: NCC(=O)Nc1ccc(-n2nc(C(F)(F)F)cc2-c2ccc3c(ccc4ccccc43)c2)cc1
Procedure, shortened: as §1

entinostat = compound: Nc1ccccc1NC(=O)c1ccc(CNC(=O)OCc2cccnc2)cc1 [entinostat]
Procedure, shortened: as §1

vorinostat = compound: O=C(CCCCCCC(=O)Nc1ccccc1)NO [vorinostat]
Procedure, shortened: as §1

citarinostat = compound: O=C(CCCCCCNC(=O)c1cnc(N(c2ccccc2)c2ccccc2Cl)nc1)NO [citarinostat]
Procedure, shortened: as §1

silmitasertib = compound: O=C(O)c1ccc2c(c1)nc(Nc1cccc(Cl)c1)c1ccncc12 [silmitasertib]
Procedure, shortened: as §1

[5] = compound: O=C1NC(=O)C(c2cnc3ccccn23)=C1c1cn2c3c(cc(F)cc13)CN(C(=O)N1CCCCC1)CC2
Procedure, shortened: as §1

[6] = compound: c1cc(OCCN2CCCCC2)cc(-c2n[nH]c3ccc(-c4nnc[nH]4)cc23)c1
Procedure, shortened: as §1

entospletinib = compound: c1cn2cc(-c3ccc4cn[nH]c4c3)nc(Nc3ccc(N4CCOCC4)cc3)c2n1 [entospletinib]
Procedure, shortened: as §1

Measured: log2 fold change

THRAP3 (UniProt Q9Y2W1)
inactive: [1] -0.02 | [2] -0.076 | [3] -0.153 | [4] -0.037 | entinostat 0.024 | vorinostat 0.021 | citarinostat 0.005 | silmitasertib -0.169 | [5] -0.026 | [6] -0.257 | entospletinib 0.09

SMDT1 (UniProt Q9H4I9)
Sequence of UniProt Q9H4I9 (Q9H4I9 whole entry, looked up): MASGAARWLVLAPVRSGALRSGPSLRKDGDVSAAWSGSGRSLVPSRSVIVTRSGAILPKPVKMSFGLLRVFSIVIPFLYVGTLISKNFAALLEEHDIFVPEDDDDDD
inactive: [1] -0.062 | [2] 0.032 | [3] -0.061 | [4] -0.039 | entinostat 0.01 | vorinostat -0.038 | citarinostat 0.002 | silmitasertib 0.041 | [5] -0.011 | [6] -0.001 | entospletinib 0.01

STK38L (UniProt Q9Y2H1)
inactive: [1] -0.046 | [2] -0.015 | [3] -0.117 | [4] 0.078 | entinostat 0.109 | vorinostat 0.02 | citarinostat 0.036 | silmitasertib 0.101 | [5] -0.078 | [6] 0.05 | entospletinib 0.083

SRP68 (UniProt Q9UHB9)
inactive: [1] -0.068 | [2] -0.08 | [3] -0.094 | [4] -0.035 | entinostat 0.101 | vorinostat 0.08 | citarinostat 0.095 | silmitasertib 0.08 | [5] 0.096 | [6] -0.062 | entospletinib 0.091

SNRPD3 (UniProt P62318)
inactive: [1] 0.034 | [2] -0.01 | [3] 0.025 | [4] 0.013 | entinostat -0.059 | vorinostat -0.067 | citarinostat -0.019 | silmitasertib 0.092 | [6] -0.055 | entospletinib 0.01
active: [5] 0.271

SMARCE1 (UniProt Q969G3)
inactive: [1] 0.05 | [2] 0.096 | [3] 0.218 | [4] 0.707 | entinostat 0.076 | vorinostat 0.088 | citarinostat 0 | silmitasertib 0.211 | [5] -0.008 | [6] -0.016 | entospletinib -0.117

TBC1D9B (UniProt Q66K14)
inactive: [1] -0.194 | [2] -0.095 | [3] -0.07 | [4] -0.012 | entinostat -0.085 | vorinostat -0.034 | citarinostat 0.173 | silmitasertib 0.021 | [5] -0.176 | [6] -0.13 | entospletinib 0.138

STK39 (UniProt Q9UEW8)
inactive: [1] -0.064 | [2] 0.034 | [3] -0.146 | [4] -0.028 | entinostat 0.069 | vorinostat 0.063 | citarinostat 0.051 | silmitasertib 0.003 | [5] 0.003 | [6] -0.072 | entospletinib -0.007

SURF1 (UniProt Q15526)
inactive: [1] -0.007 | [2] 0.014 | [3] -0.176 | [4] -0.135 | entinostat 0.077 | vorinostat 0.059 | citarinostat 0.112 | silmitasertib -0.04 | [5] -0.031 | [6] -0.043 | entospletinib 0.029

TAF9 (UniProt Q16594)
inactive: [1] -0.352 | [2] -0.026 | [3] 0.037 | [4] 0 | vorinostat 0.002 | citarinostat -0.043 | silmitasertib -0.039 | [5] -0.022 | [6] 0.055 | entospletinib -0.042
active: entinostat -0.567

SNUPN (UniProt O95149)
inactive: [1] -0.031 | [2] -0.06 | [3] -0.095 | [4] -0.063 | entinostat 0.06 | vorinostat 0.027 | citarinostat -0.082 | silmitasertib 0.027 | [5] -0.077 | [6] 0.071 | entospletinib 0.064

TFAM (UniProt Q00059)
inactive: [1] -0.079 | [2] -0.006 | [3] 0.085 | [4] 0.011 | entinostat -0.035 | vorinostat 0.005 | citarinostat -0.151 | silmitasertib 0.011 | [5] 0.06 | [6] -0.115 | entospletinib 0.08

TM9SF2 (UniProt Q99805)
inactive: [1] 0.026 | [2] 0.006 | [3] -0.138 | [4] -0.022 | entinostat -0.006 | vorinostat 0.006 | citarinostat -0.003 | silmitasertib 0.002 | [5] -0.057 | [6] -0.062 | entospletinib 0.023

SRSF11 (UniProt Q05519)
inactive: [1] -0.183 | [2] -0.032 | [3] -0.063 | [4] -0.074 | entinostat 0.018 | vorinostat 0.06 | citarinostat 0.046 | silmitasertib -0.099 | [5] 0.037 | [6] -0.038 | entospletinib 0

SP1 (UniProt P08047)
inactive: [1] -0.017 | [2] 0.011 | [3] 0.1 | [4] -0.001 | entinostat -0.005 | vorinostat 0.052 | citarinostat -0.057 | silmitasertib -0.007 | [5] 0.088 | [6] -0.088 | entospletinib 0.068

SLK isoform 2 (UniProt Q9H2G2)
inactive: [2] -0.042 | [3] -0.058 | [4] -0.014 | entinostat 0.048 | vorinostat 0.006 | citarinostat 0.074 | silmitasertib 0.124 | [5] 0.009 | [6] -0.044 | entospletinib -0.059
active: [1] -0.314

STX7 (UniProt O15400)
inactive: [1] 0.036 | [2] -0.02 | [3] -0.072 | [4] 0.011 | entinostat -0.028 | vorinostat -0.093 | citarinostat -0.002 | silmitasertib 0.017 | [5] -0.006 | [6] 0.079 | entospletinib 0.02

SMARCA4 (UniProt P51532)
inactive: [1] -0.144 | [2] -0.056 | [3] 0.048 | [4] -0.201 | entinostat 0.012 | vorinostat 0.038 | citarinostat 0.102 | silmitasertib -0.017 | [5] -0.067 | [6] -0.115 | entospletinib 0.097

TEX264 (UniProt Q9Y6I9)
inactive: [2] -0.001 | [3] 0.215 | [4] -0.033 | entinostat 0.006 | vorinostat -0.012 | citarinostat -0.054 | silmitasertib 0.02 | [5] -0.093 | [6] 0.515
active: [1] 0.548 | entospletinib 0.601

SNX2 (UniProt O60749)
inactive: [1] -0.001 | [2] -0.204 | [3] -0.146 | [4] 0 | entinostat 0.092 | vorinostat 0.093 | citarinostat 0.062 | silmitasertib -0.068 | [5] -0.044 | [6] -0.082 | entospletinib -0.015

SRSF6 (UniProt Q13247)
inactive: [1] -0.06 | [2] 0.038 | [3] 0.191 | [4] 0.032 | entinostat -0.082 | vorinostat 0.084 | citarinostat -0.068 | silmitasertib -0.254 | [5] 0.108 | [6] -0.299 | entospletinib 0.29

TBC1D10B (UniProt Q4KMP7)
active: [6] -0.283
inactive: [1] -0.141 | [2] 0.007 | [3] 0.038 | [4] -0.027 | entinostat 0.017 | vorinostat -0.03 | citarinostat 0.039 | silmitasertib -0.009 | [5] -0.005 | entospletinib 0

STK38 (UniProt Q15208)
inactive: [1] -0.072 | [2] -0.077 | [3] -0.11 | [4] -0.062 | entinostat 0.129 | vorinostat 0.016 | citarinostat 0.097 | silmitasertib 0.061 | [5] 0.004 | [6] -0.086 | entospletinib -0.033

SRPRA (UniProt P08240)
inactive: [1] -0.03 | [2] 0.017 | [3] -0.049 | [4] -0.045 | entinostat 0.02 | vorinostat 0.033 | citarinostat 0 | silmitasertib 0.021 | [5] 0.008 | [6] 0.015 | entospletinib -0.052

STARD9 (UniProt Q9P2P6)
Sequence of UniProt Q9P2P6 (Q9P2P6 whole entry, looked up): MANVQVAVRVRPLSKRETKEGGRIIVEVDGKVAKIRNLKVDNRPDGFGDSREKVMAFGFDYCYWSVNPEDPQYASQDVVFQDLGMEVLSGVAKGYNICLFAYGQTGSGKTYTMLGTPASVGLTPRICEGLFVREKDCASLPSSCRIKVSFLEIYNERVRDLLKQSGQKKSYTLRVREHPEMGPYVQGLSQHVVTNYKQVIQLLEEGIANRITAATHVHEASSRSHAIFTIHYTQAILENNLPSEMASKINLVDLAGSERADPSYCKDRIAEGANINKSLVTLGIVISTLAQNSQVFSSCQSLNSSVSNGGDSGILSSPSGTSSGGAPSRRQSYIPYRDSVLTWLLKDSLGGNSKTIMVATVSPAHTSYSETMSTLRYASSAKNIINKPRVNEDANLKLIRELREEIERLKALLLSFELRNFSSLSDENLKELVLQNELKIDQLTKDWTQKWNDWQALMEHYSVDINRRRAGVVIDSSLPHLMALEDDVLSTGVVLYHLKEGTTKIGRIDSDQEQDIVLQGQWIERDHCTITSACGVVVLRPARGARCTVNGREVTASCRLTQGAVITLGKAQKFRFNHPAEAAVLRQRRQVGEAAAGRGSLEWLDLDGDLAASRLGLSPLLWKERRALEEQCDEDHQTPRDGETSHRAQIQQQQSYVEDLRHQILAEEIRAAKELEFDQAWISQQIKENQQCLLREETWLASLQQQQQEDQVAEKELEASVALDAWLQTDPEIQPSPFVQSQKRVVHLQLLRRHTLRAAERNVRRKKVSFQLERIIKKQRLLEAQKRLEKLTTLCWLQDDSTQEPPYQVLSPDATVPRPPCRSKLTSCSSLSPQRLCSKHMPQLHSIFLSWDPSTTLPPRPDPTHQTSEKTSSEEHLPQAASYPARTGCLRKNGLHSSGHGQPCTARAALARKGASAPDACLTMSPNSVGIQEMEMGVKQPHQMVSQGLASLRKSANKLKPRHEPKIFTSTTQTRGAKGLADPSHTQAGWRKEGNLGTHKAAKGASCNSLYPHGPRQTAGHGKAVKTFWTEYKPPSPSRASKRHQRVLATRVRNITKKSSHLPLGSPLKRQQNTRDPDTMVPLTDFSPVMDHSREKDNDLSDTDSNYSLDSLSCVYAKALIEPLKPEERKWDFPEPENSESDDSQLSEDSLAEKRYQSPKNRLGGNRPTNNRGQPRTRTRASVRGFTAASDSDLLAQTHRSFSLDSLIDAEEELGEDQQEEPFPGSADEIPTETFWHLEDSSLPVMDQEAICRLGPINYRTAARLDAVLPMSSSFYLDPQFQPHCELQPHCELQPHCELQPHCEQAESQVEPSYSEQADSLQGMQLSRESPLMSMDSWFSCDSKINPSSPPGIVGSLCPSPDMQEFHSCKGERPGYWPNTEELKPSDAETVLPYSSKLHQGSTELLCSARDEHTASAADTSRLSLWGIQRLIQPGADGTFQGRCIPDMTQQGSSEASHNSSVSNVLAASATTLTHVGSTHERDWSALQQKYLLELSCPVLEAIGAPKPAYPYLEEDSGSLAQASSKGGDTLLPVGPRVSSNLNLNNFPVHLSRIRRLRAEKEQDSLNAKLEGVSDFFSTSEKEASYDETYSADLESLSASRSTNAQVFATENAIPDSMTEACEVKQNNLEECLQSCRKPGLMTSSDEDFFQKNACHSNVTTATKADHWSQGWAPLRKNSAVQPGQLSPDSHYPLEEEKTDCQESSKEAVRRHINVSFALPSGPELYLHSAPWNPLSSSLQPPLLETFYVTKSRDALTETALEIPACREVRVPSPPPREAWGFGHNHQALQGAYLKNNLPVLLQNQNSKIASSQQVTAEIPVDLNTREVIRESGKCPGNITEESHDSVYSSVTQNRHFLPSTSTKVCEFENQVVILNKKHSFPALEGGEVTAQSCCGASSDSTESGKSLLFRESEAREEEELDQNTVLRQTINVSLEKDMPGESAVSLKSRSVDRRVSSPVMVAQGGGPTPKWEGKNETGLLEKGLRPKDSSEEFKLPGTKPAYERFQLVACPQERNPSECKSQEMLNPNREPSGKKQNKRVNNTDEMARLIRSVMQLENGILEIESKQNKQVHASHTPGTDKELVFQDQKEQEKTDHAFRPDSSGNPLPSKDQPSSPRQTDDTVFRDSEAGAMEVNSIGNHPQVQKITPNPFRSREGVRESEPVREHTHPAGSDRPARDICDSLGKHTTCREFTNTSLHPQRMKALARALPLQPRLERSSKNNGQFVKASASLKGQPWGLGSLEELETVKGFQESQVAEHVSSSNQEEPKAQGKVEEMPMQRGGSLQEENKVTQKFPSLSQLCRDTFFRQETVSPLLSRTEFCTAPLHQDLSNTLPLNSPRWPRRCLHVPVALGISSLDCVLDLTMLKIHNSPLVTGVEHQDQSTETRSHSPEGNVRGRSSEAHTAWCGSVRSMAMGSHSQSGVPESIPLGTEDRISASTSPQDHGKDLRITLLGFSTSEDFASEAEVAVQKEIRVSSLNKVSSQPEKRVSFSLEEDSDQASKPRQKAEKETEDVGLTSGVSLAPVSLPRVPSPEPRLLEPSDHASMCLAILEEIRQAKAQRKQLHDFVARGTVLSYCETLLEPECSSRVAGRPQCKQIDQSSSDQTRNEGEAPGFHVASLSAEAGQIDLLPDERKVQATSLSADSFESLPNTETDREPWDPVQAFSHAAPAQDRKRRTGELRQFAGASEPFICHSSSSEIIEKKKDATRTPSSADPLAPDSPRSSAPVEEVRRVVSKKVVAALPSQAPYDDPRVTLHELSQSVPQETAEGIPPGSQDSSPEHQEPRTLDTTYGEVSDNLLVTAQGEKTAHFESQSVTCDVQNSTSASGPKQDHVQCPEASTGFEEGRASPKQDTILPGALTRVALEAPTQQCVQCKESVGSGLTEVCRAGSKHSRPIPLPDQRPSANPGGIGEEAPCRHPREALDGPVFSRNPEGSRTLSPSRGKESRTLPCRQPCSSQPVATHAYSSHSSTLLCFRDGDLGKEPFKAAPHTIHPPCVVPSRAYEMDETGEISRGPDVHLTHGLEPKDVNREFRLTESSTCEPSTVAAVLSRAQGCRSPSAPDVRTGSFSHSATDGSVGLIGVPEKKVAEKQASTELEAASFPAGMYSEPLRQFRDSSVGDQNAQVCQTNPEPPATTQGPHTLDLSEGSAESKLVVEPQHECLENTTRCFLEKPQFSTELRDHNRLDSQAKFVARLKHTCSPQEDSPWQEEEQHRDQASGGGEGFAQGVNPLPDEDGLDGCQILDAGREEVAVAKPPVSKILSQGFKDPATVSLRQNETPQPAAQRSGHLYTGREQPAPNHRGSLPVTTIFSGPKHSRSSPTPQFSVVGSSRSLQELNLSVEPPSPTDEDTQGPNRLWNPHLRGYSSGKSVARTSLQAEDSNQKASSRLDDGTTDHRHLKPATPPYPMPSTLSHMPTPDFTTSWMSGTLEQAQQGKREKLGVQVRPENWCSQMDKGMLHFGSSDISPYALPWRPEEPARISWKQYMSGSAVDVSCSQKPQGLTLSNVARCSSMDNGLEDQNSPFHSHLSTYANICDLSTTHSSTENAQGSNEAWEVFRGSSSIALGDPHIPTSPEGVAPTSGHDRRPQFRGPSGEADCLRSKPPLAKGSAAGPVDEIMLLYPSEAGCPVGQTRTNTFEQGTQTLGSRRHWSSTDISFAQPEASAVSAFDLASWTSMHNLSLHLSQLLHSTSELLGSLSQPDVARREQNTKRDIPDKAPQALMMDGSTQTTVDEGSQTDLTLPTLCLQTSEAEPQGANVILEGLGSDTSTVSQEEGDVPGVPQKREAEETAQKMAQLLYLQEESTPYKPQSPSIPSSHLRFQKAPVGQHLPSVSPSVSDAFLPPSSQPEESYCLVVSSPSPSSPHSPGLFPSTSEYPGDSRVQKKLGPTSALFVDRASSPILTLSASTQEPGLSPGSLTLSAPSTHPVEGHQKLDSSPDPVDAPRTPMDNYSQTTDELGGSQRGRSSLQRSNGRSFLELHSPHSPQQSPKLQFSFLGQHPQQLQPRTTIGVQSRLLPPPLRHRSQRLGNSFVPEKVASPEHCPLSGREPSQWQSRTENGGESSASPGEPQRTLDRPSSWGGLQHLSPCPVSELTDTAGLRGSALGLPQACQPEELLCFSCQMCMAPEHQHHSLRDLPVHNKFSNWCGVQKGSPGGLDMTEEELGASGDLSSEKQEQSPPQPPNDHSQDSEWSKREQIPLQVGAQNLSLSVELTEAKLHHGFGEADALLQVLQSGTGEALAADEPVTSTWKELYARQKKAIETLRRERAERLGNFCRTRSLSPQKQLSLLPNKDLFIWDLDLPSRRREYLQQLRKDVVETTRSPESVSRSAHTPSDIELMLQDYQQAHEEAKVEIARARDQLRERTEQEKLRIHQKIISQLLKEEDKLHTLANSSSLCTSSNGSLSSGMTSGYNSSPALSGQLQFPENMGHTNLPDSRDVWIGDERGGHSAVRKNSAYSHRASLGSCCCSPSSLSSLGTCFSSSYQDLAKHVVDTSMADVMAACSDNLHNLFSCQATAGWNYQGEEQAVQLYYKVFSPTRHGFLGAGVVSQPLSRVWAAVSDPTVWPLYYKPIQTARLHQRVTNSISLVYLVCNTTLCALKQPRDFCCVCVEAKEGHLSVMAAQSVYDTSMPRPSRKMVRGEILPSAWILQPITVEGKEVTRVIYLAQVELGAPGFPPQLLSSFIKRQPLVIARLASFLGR
inactive: [1] -0.179 | [2] -0.029 | [3] 0.058 | [4] 0.073 | entinostat 0.007 | vorinostat 0 | citarinostat -0.026 | silmitasertib 0.025 | [5] -0.048 | [6] 0.028 | entospletinib -0.059

SULT1A1 (UniProt P50225)
Sequence of UniProt P50225 (P50225 whole entry, looked up): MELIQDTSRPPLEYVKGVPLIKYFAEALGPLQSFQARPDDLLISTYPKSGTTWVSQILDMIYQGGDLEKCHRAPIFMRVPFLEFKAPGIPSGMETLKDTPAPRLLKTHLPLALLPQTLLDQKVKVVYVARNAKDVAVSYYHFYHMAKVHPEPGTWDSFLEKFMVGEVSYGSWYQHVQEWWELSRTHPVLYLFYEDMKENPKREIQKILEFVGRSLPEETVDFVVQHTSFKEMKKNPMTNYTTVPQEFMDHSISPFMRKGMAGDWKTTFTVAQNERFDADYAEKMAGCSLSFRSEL
inactive: [1] -0.049 | [2] 0.039 | [3] -0.179 | [4] 0.123 | entinostat 0.133 | vorinostat 0.063 | citarinostat 0.056 | silmitasertib -0.038 | [5] -0.095 | [6] 0.032 | entospletinib -0.057

TMBIM1 (UniProt Q969X1)
inactive: [1] 0.079 | [2] -0.229 | [3] -0.008 | [4] -0.259 | entinostat 0.062 | vorinostat -0.034 | citarinostat -0.208 | silmitasertib 0.067 | [5] -0.149 | [6] 0.021 | entospletinib -0.019

SNX9 (UniProt Q9Y5X1)
inactive: [1] -0.013 | [2] -0.022 | [3] -0.102 | [4] -0.055 | entinostat 0.037 | vorinostat 0.058 | citarinostat 0.024 | silmitasertib 0.033 | [5] -0.065 | [6] -0.067 | entospletinib -0.01
